# PubChem BioAssay (EPA / NIEHS)
# Activity calls are given as the source filed them. The calls were made as follows: active = hit-call score of the fitted dose curve at least 0.9, where 1 is the maximum; inactive = score below 0.9.
# Assay: CCTE_Shafer_MEA_acute_per_network_burst_spike_number_mean: CCTE's Neural Acute Assay for Average Number of Spikes in a Network Burst, Shafer Lab (AID 2284019)
# Experimental: CCTE_Shafer_MEA_acute assay is conducted using Axion Biosystems 48 well microelectrode array (MEA) plates and Maestro recording system. Each well of the MEA plate contains a grid of 16 microelectrodes embedded in the culture surface. Electrically active cells, such as neurons, can be cultured over the electrodes, and electrical activity in these cells can be recorded extracellularly. The spontaneous firing of neurons is captured from each electrode on a microsecond timescale providing both temporally and spatially precise data. […] The CCTE_Shafer_MEA_acute assay uses primary cultures of rat cortical neurons. As these cultures mature over time, neural networks develop functional activity and form cohesive networks in which electrical activity can be highly coordinated. Baseline 40-minute recordings are made on days post-plating 13 or 15, followed by a secondary 40-minute recording after chemical exposure.CCTE_Shafer_MEA_acute_per_network_burst_spike_number_mean is a component of the CCTE_Shafer_MEA_acute assay. It measures the average number of spikes (action potential firings) in a network burst (temporally-clustered group of spikes across multiple electrodes) as the total number of spikes in a network burst divided by the number of network bursts during a recording in a microelectrode array (MEA) using Axion Biosystems Maestro 768 channel amplifier with the AxIS adaptive spike detector. The recordings before and after chemical treatment are used to calculate a percent change in the mean number of spikes in a network burst in each well.Data from the assay component CCTE_Shafer_MEA_acute_per_network_burst_spike_number_mean was analyzed into 1 assay endpoint. This assay endpoint, CCTE_Shafer_MEA_acute_per_network_burst_spike_number_mean, was analyzed in the negative analysis fitting direction relative to DMSO as the negative control and baseline of activity. Using a type of functional reporter, gain or loss-of-signal activity can be used to understand electrical activity.
# Spontaneous activity in the cortical cultures was recorded using an Axion Biosystems Maestro 768 channel amplifier and Axion Integrated Studios (AxIS) v1.8 (or later) software. The amplifier recorded from all channels simultaneously (gain = 1200 x; sampling rate = 12.5 kHz/channel): raw signals were filtered with a Butterworth band-pass filter (300-5000 Hz), which filters out slower local field potentials leaving only fast potentials, i.e., "spikes", arising from extracellular currents associated with action potentials (Pine 2006; Wheeler and Nam 2011). On-line spike detection of filtered signals was conducted with the AxIS adaptive spike detector, using a threshold of 8x the root mean squared (rms) noise on each channel. Any electrodes with rms noise levels greater than 5 uV were grounded (e.g., no data were recorded). Once grounded, an electrode was grounded for the duration of the experiment. All recordings were conducted at 37 C. Wells were deemed usable if on the day of the exposure >/= 10 electrodes were active (defined as >/= 5 spikes/min). On DIV 13 or 15, a minimum of three wells from one cortical culture preparation were treated with each compound (0.03-40 uM). Prior to recording baseline activity, each mwMEA plate was placed in the Maestro at 37 C and allowed to sit for 20 min while firing rates stabilized. Baseline activity (40 min) was recorded before the addition of each compound. An additional 40 min of spontaneous activity was recorded in the presence of each compound. Changes in network parameters relative to baseline were assessed following compound treatment.
SMILES,outcome,AC50
CC1=CC(=O)/C(=C(/C)O)C(=O)O1,inactive,
c1ccc2n[nH]nc2c1,inactive,
CC(=O)N1CCN(c2ccc(OC[C@H]3CO[C@](Cn4ccnc4)(c4ccc(Cl)cc4Cl)O3)cc2)CC1,inactive,
CCCCCCCCCCCCO,inactive,
CO[C@H]1/C=C/O[C@@]2(C)Oc3c(C)c(O)c4c(O)c(c(/C=N/N5CCN(C)CC5)c(O)c4c3C2=O)NC(=O)/C(C)=C\C=C\[C@H](C)[C@H](O)[C@@H](C)[C@@H](O)[C@@H](C)[C@H](OC(C)=O)[C@@H]1C,,12.5 µM (active)
O=c1[nH]sc2ccccc12,inactive,
CC(O)CC(C)(C)O (stereo unspecified),inactive,
CCN(CC)C(=O)c1cc(S(=O)(=O)Cc2ccccc2)c(N2CCC(c3ccccc3)CC2)cc1N(CC)CCN(C)C,,1.57 µM (active)
CN(C)c1ccc(C(=C2C=CC(=[N+](C)C)C=C2)c2ccc(N(C)C)cc2)cc1,inactive,
Cc1cn([C@H]2C[C@H](N=[N+]=[N-])[C@@H](CO)O2)c(=O)[nH]c1=O,inactive,
CN(C)C(=O)C1(N2CCCCC2)CCN(CC[C@@]2(c3ccc(Cl)c(Cl)c3)CN(C(=O)c3ccccc3)CCO2)CC1,,2.5 µM (active)
CN(C[C@@H](CC[N+]12CCC(C3CCCCC3)(CC1)CC2)c1ccc(Cl)c(Cl)c1)C(=O)c1cc(C(F)(F)F)cc(C(F)(F)F)c1,inactive,
CCCCOC(=O)c1ccc(O)cc1,inactive,
CCCCCCCCOC(=O)c1cc(O)c(O)c(O)c1,inactive,
CCN(Cc1cccc(S(=O)(=O)O)c1)c1ccc(C(=C2C=CC(=[N+](CC)Cc3cccc(S(=O)(=O)O)c3)C=C2)c2ccccc2S(=O)(=O)[O-])cc1,inactive,
COc1cc(C(=O)NC2CCN(C)CC2)ccc1Nc1ncc2c(n1)N(C1CCCC1)CC(F)(F)C(=O)N2C,,3.69 µM (active)

SMILES,outcome,AC50
CC(C)(c1cc(Br)c(O)c(Br)c1)c1cc(Br)c(O)c(Br)c1,inactive,
CC(C)(C)c1cc(/C=C2\SC(N)=NC2=O)cc(C(C)(C)C)c1O,inactive,
Cc1cc2c(cc1C(F)(F)F)N(C(=O)Nc1ccc(Oc3cccnc3C)nc1)CC2,inactive,
COc1cccc([C@H](O)C2CCN(CCc3ccc(F)cc3)CC2)c1OC,inactive,
Cc1c2ccccc2c(C)c2c1ccc1ccccc12,inactive,
OC12N=C(c3ccccc3)SC1Cc1cc(Cl)ccc12 (stereo unspecified),inactive,
CN1C(=O)CC[C@H]1c1cccnc1,inactive,
O=C(O)c1ccccc1-n1cc(C(=O)O)c(=O)c2cc(Nc3c(F)cc(F)cc3Cl)c(Cl)cc21,inactive,
Clc1ccccc1C(c1ccccc1)(c1ccccc1)n1ccnc1,inactive,
NCc1cccc(C2CCN(C(=O)c3ccc(C#Cc4ccccc4F)o3)CC2)c1,inactive,
NC(=O)c1nc(-c2cccc(-c3cc(F)ccc3OCC(F)(F)C(F)(F)F)c2)n[nH]1,,0.16 µM (active)
CC[C@@H]1C[C@H](N(Cc2cc(C(F)(F)F)cc(C(F)(F)F)c2)C(C)=O)c2cc(C(F)(F)F)ccc2N1C(=O)OC(C)C,inactive,
C[C@]12CC[C@@H]3c4ccc(O)cc4CC[C@H]3[C@@H]1CC[C@H]2O,inactive,
CC/C(=C(/CC)c1ccc(O)cc1)c1ccc(O)cc1,,5.3 µM (active)
O=C1O[C@H]([C@@H](O)CO)C(O)=C1O,inactive,
